molecular target: AgAbp1; assay: SPOT peptide array binding signal intensity (averaged, normalized) (arbitrary units (background-subtracted, floor 0; scale differs between SH3 domains)); higher = stronger binding of the SH3 domain to the peptide
Procedure, shortened: (§1)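 GST-fused SH3 domains, from four yeast species, were produced in E. coli BL21(DE3) and captured on glutathione Sepharose. Membranes of cellulose carrying synthetic 15-mer peptides, in which cysteines had been replaced by serines, were exposed to each domain at 10 μg/ml overnight at 4°C in TBS-based blocking buffer. After anti-GST antibody, an HRP anti-mouse secondary and luminol, spots were imaged and quantified using Genespotter. Binding signal is normalized and background-subtracted spot intensity, averaged over replicates, in arbitrary units that differ between domains.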

Binder | SPOT peptide array binding signal intensity
PLRRTVMSLPGNHDI | 206

molecular target: AgBbc1; assay: as above
Procedure, shortened: as §1

Binder | SPOT peptide array binding signal intensity
PLRRTVMSLPGNHDI | 19.6

molecular target: AgBem1-D1; assay: as above
Procedure, shortened: as §1

Binder | SPOT peptide array binding signal intensity
PLRRTVMSLPGNHDI | 302

molecular target: AgBzz1-D1; assay: as above
Procedure, shortened: as §1

Binder | SPOT peptide array binding signal intensity
PLRRTVMSLPGNHDI | 9.5

molecular target: AgBzz1-D2; assay: as above
Procedure, shortened: as §1

Binder | SPOT peptide array binding signal intensity
PLRRTVMSLPGNHDI | 4.75

molecular target: AgCyk3; assay: as above
Procedure, shortened: as §1

Binder | SPOT peptide array binding signal intensity
PLRRTVMSLPGNHDI | ≤ 0

molecular target: AgFus1; assay: as above
Procedure, shortened: as §1

Binder | SPOT peptide array binding signal intensity
PLRRTVMSLPGNHDI | 598

molecular target: AgHof1; assay: as above
Procedure, shortened: as §1

Binder | SPOT peptide array binding signal intensity
PLRRTVMSLPGNHDI | 6.25

molecular target: AgHse1; assay: as above
Procedure, shortened: as §1

Binder | SPOT peptide array binding signal intensity
PLRRTVMSLPGNHDI | 302

molecular target: AgLsb1; assay: as above
Procedure, shortened: as §1

Binder | SPOT peptide array binding signal intensity
PLRRTVMSLPGNHDI | 29.5

molecular target: AgLsb4; assay: as above
Procedure, shortened: as §1

Binder | SPOT peptide array binding signal intensity
PLRRTVMSLPGNHDI | 4.5

molecular target: AgMyo5; assay: as above
Procedure, shortened: as §1

Binder | SPOT peptide array binding signal intensity
PLRRTVMSLPGNHDI | 3

molecular target: AgNbp2; assay: as above
Procedure, shortened: as §1

Binder | SPOT peptide array binding signal intensity
PLRRTVMSLPGNHDI | 396

molecular target: AgRvs167; assay: as above
Procedure, shortened: as §1

Binder | SPOT peptide array binding signal intensity
PLRRTVMSLPGNHDI | 3.83

molecular target: AgSho1; assay: as above
Procedure, shortened: as §1

Binder | SPOT peptide array binding signal intensity
PLRRTVMSLPGNHDI | 453

molecular target: AgSla1-D1-D2; assay: as above
Procedure, shortened: as §1

Binder | SPOT peptide array binding signal intensity
PLRRTVMSLPGNHDI | 24.2

molecular target: AgSla1-D3; assay: as above
Procedure, shortened: as §1

Binder | SPOT peptide array binding signal intensity
PLRRTVMSLPGNHDI | 6

molecular target: CaAbp1-D1; assay: as above
Procedure, shortened: as §1

Binder | SPOT peptide array binding signal intensity
PLRRTVMSLPGNHDI | 776

molecular target: CaAbp1-D2; assay: as above
Procedure, shortened: as §1

Binder | SPOT peptide array binding signal intensity
PLRRTVMSLPGNHDI | 1280

molecular target: CaBbc1; assay: as above
Procedure, shortened: as §1

Binder | SPOT peptide array binding signal intensity
PLRRTVMSLPGNHDI | 154

molecular target: CaBem1-D1; assay: as above
Procedure, shortened: as §1

Binder | SPOT peptide array binding signal intensity
PLRRTVMSLPGNHDI | 200

molecular target: CaBzz1-D1; assay: as above
Procedure, shortened: as §1

Binder | SPOT peptide array binding signal intensity
PLRRTVMSLPGNHDI | 172

molecular target: CaBzz1-D2; assay: as above
Procedure, shortened: as §1

Binder | SPOT peptide array binding signal intensity
PLRRTVMSLPGNHDI | 62.4

molecular target: CaCyk3; assay: as above
Procedure, shortened: as §1

Binder | SPOT peptide array binding signal intensity
PLRRTVMSLPGNHDI | 17

molecular target: CaFus1; assay: as above
Procedure, shortened: as §1

Binder | SPOT peptide array binding signal intensity
PLRRTVMSLPGNHDI | 1290

molecular target: CaHof1; assay: as above
Procedure, shortened: as §1

Binder | SPOT peptide array binding signal intensity
PLRRTVMSLPGNHDI | 0.375

molecular target: CaHse1; assay: as above
Procedure, shortened: as §1

Binder | SPOT peptide array binding signal intensity
PLRRTVMSLPGNHDI | 106

molecular target: CaLsb1; assay: as above
Procedure, shortened: as §1

Binder | SPOT peptide array binding signal intensity
PLRRTVMSLPGNHDI | 0.5

molecular target: CaLsb4; assay: as above
Procedure, shortened: as §1

Binder | SPOT peptide array binding signal intensity
PLRRTVMSLPGNHDI | 493

molecular target: CaMyo5; assay: as above
Procedure, shortened: as §1

Binder | SPOT peptide array binding signal intensity
PLRRTVMSLPGNHDI | 19.6

molecular target: CaNbp2; assay: as above
Procedure, shortened: as §1

Binder | SPOT peptide array binding signal intensity
PLRRTVMSLPGNHDI | 1640

molecular target: CaRvs167; assay: as above
Procedure, shortened: as §1

Binder | SPOT peptide array binding signal intensity
PLRRTVMSLPGNHDI | 110

molecular target: CaRvs167-3; assay: as above
Procedure, shortened: as §1

Binder | SPOT peptide array binding signal intensity
PLRRTVMSLPGNHDI | 20

molecular target: CaSho1; assay: as above
Procedure, shortened: as §1

Binder | SPOT peptide array binding signal intensity
PLRRTVMSLPGNHDI | 837

molecular target: CaSla1-D1-D2; assay: as above
Procedure, shortened: as §1

Binder | SPOT peptide array binding signal intensity
PLRRTVMSLPGNHDI | 247

molecular target: CaSla1-D3; assay: as above
Procedure, shortened: as §1

Binder | SPOT peptide array binding signal intensity
PLRRTVMSLPGNHDI | 60.2

molecular target: ScAbp1; assay: as above
Procedure, shortened: as §1

Binder | SPOT peptide array binding signal intensity
PLRRTVMSLPGNHDI | 205

molecular target: ScBbc1; assay: as above
Procedure, shortened: as §1

Binder | SPOT peptide array binding signal intensity
PLRRTVMSLPGNHDI | 13

molecular target: ScBem1-D1; assay: as above
Procedure, shortened: as §1

Binder | SPOT peptide array binding signal intensity
PLRRTVMSLPGNHDI | 1.5

molecular target: ScBzz1-D1; assay: as above
Procedure, shortened: as §1

Binder | SPOT peptide array binding signal intensity
PLRRTVMSLPGNHDI | 4.75

molecular target: ScBzz1-D2; assay: as above
Procedure, shortened: as §1

Binder | SPOT peptide array binding signal intensity
PLRRTVMSLPGNHDI | 5.75

molecular target: ScCyk3; assay: as above
Procedure, shortened: as §1

Binder | SPOT peptide array binding signal intensity
PLRRTVMSLPGNHDI | 15

molecular target: ScFus1; assay: as above
Procedure, shortened: as §1

Binder | SPOT peptide array binding signal intensity
PLRRTVMSLPGNHDI | 407

molecular target: ScHof1; assay: as above
Procedure, shortened: as §1

Binder | SPOT peptide array binding signal intensity
PLRRTVMSLPGNHDI | ≤ 0

molecular target: ScHse1; assay: as above
Procedure, shortened: as §1

Binder | SPOT peptide array binding signal intensity
PLRRTVMSLPGNHDI | 288

molecular target: ScLsb1; assay: as above
Procedure, shortened: as §1

Binder | SPOT peptide array binding signal intensity
PLRRTVMSLPGNHDI | 14.5

molecular target: ScLsb2; assay: as above
Procedure, shortened: as §1

Binder | SPOT peptide array binding signal intensity
PLRRTVMSLPGNHDI | ≤ 0

molecular target: ScLsb3; assay: as above
Procedure, shortened: as §1

Binder | SPOT peptide array binding signal intensity
PLRRTVMSLPGNHDI | 52

molecular target: ScLsb4; assay: as above
Procedure, shortened: as §1

Binder | SPOT peptide array binding signal intensity
PLRRTVMSLPGNHDI | 60

molecular target: ScMyo3; assay: as above
Procedure, shortened: as §1

Binder | SPOT peptide array binding signal intensity
PLRRTVMSLPGNHDI | ≤ 0

molecular target: ScMyo5; assay: as above
Procedure, shortened: as §1

Binder | SPOT peptide array binding signal intensity
PLRRTVMSLPGNHDI | ≤ 0

molecular target: ScNbp2; assay: as above
Procedure, shortened: as §1

Binder | SPOT peptide array binding signal intensity
PLRRTVMSLPGNHDI | 584

molecular target: ScPex13; assay: as above
Procedure, shortened: as §1

Binder | SPOT peptide array binding signal intensity
PLRRTVMSLPGNHDI | 177

molecular target: ScRvs167; assay: as above
Procedure, shortened: as §1

Binder | SPOT peptide array binding signal intensity
PLRRTVMSLPGNHDI | 51.9

molecular target: ScSho1; assay: as above
Procedure, shortened: as §1

Binder | SPOT peptide array binding signal intensity
PLRRTVMSLPGNHDI | 909

molecular target: ScSla1-D1-D2; assay: as above
Procedure, shortened: as §1

Binder | SPOT peptide array binding signal intensity
PLRRTVMSLPGNHDI | 305

molecular target: ScSla1-D3; assay: as above
Procedure, shortened: as §1

Binder | SPOT peptide array binding signal intensity
PLRRTVMSLPGNHDI | 404

molecular target: SpAbp1-D1; assay: as above
Procedure, shortened: as §1

Binder | SPOT peptide array binding signal intensity
PLRRTVMSLPGNHDI | 671

molecular target: SpBbc1; assay: as above
Procedure, shortened: as §1

Binder | SPOT peptide array binding signal intensity
PLRRTVMSLPGNHDI | 1.5

molecular target: SpBzz1-D1; assay: as above
Procedure, shortened: as §1

Binder | SPOT peptide array binding signal intensity
PLRRTVMSLPGNHDI | 243

molecular target: SpBzz1-D2; assay: as above
Procedure, shortened: as §1

Binder | SPOT peptide array binding signal intensity
PLRRTVMSLPGNHDI | 7.25

molecular target: SpCyk3; assay: as above
Procedure, shortened: as §1

Binder | SPOT peptide array binding signal intensity
PLRRTVMSLPGNHDI | 0.5

molecular target: SpHof1; assay: as above
Procedure, shortened: as §1

Binder | SPOT peptide array binding signal intensity
PLRRTVMSLPGNHDI | 10

molecular target: SpHof1-2; assay: as above
Procedure, shortened: as §1

Binder | SPOT peptide array binding signal intensity
PLRRTVMSLPGNHDI | 24.2

molecular target: SpHof1-3; assay: as above
Procedure, shortened: as §1

Binder | SPOT peptide array binding signal intensity
PLRRTVMSLPGNHDI | 261

molecular target: SpHse1; assay: as above
Procedure, shortened: as §1

Binder | SPOT peptide array binding signal intensity
PLRRTVMSLPGNHDI | 788

molecular target: SpLsb1; assay: as above
Procedure, shortened: as §1

Binder | SPOT peptide array binding signal intensity
PLRRTVMSLPGNHDI | 2.25

molecular target: SpLsb4; assay: as above
Procedure, shortened: as §1

Binder | SPOT peptide array binding signal intensity
PLRRTVMSLPGNHDI | 258

molecular target: SpMyo1; assay: as above
Procedure, shortened: as §1

Binder | SPOT peptide array binding signal intensity
PLRRTVMSLPGNHDI | 2.5

molecular target: SpNbp2; assay: as above
Procedure, shortened: as §1

Binder | SPOT peptide array binding signal intensity
PLRRTVMSLPGNHDI | 392

molecular target: SpPex13; assay: as above
Procedure, shortened: as §1

Binder | SPOT peptide array binding signal intensity
PLRRTVMSLPGNHDI | 40

molecular target: SpRvs167; assay: as above
Procedure, shortened: as §1

Binder | SPOT peptide array binding signal intensity
PLRRTVMSLPGNHDI | 48.8

molecular target: SpSla1-D1-D2; assay: as above
Procedure, shortened: as §1

Binder | SPOT peptide array binding signal intensity
PLRRTVMSLPGNHDI | 1.5

molecular target: SpSla1-D3; assay: as above
Procedure, shortened: as §1

Binder | SPOT peptide array binding signal intensity
PLRRTVMSLPGNHDI | 126
